# Screening results from PubChem.
# Rows were chosen to be rich in hits. Some 9.3% of all compounds tested hit in one or more screens of this group.
# ELG1 repair inh: ELG1-dependent DNA repair inhibition; 330,000 tested, 2.3% active; Potency, µM (titrated, usually from 46.1 µM), inactives show at the top dose activity change, negative = inhibition, most hits filed as inhibitors; HEK293T ELG1-luciferase reporter, luminescence, 16 h; DNA damage induced by 5-fluorouridine; note: % is set by controls: 0 for no effect and ±100 for the full control effect; nearly all actives have a fitted effect of over 55% in size
#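 Step one: seed 2,000 cells per well. Step two: pin-transfer compound or DMSO alongside 5-fluorouridine. Step three: incubate 16 hr, 37 °C, 5% CO2. Step four: add ONE-Glo, wait 30 min, read luminescence.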
# NPC1 promoter act: activators of NPC1 promoter; Huh7 NPC1 promoter luciferase reporter, 24 h; Potency, µM (titrated, usually from 9.22 µM), for inactives: at the highest dose activation, actives largely listed as activators; 320,000 tested, 2.4% active; note: % of control where 0% means no effect; nearly all actives have a fitted effect of over 60% in size
#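 Luciferase expression driven by the NPC1 promoter was measured in stably transfected Huh7 cells after a 24 h compound incubation, using a luciferase reagent and a luminescence read.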
# FLuc counter: counter-screen for miR-21 project: firefly luciferase inhibitors or activators; 360,000 tested, 6.9% active; purified FLuc, Km substrates, luminescence inhibition; Potency, µM (top dose mostly 57.5 µM), without a hit: top-dose activity change, negative = inhibition, actives largely listed as inhibitors; P08659;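 note: plate controls were vehicle for no effect and reference inhibitor for full effect; nearly all actives have a fitted effect of over 55% in size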
# Target sequence (P08659 whole entry, looked up): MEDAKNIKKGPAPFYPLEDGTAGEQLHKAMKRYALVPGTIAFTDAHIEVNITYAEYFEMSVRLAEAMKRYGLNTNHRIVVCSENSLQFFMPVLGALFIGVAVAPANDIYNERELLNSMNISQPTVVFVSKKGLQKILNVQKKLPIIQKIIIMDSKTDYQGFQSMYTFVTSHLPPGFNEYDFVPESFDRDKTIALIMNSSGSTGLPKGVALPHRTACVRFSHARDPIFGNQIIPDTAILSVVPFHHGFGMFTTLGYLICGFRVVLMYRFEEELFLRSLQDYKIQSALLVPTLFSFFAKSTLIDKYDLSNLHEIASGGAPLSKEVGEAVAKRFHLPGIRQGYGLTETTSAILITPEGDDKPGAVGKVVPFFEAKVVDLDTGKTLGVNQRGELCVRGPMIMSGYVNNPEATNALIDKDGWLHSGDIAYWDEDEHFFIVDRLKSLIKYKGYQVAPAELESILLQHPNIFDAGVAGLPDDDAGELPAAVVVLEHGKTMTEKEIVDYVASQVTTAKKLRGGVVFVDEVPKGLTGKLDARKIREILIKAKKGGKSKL
#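 Purified P. pyralis luciferase, 10 nM final, with Km-level 10 uM D-luciferin and 10 uM ATP in 50 mM Tris acetate pH 7.5, 10 mM Mg acetate, 0.01% Tween-20, 0.05% BSA; 6-point qHTS titration about 60 µM downward; luminescence read.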
# ELG1 genotox: inducers of genotoxicity in HEK293T ELG1-luciferase cells; HEK293T ELG1-luciferase reporter, luminescence, 16 h; Potency, µM (highest dose often 46 µM), for the others: at the top dose activity change, positive = activation, actives largely listed as activators; 330,000 tested, 1.3% active; AID 504466; note: % of control where 0% means no effect; nearly all actives have a fitted effect of over 60% in size
#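 After overnight (16 hr) compound treatment at 37 °C, ELG1-luciferase HEK293T cells were lysed with ONE-Glo; luminescence quantified 30 min later at room temperature.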
# SMN2 splice enh: SMN2 splice variant enhancement. HEK293 SMN2-luciferase splicing reporter, luminescence, 30-36 h. Potency, µM (titrated, usually from 46.1 µM), for the others: top-dose activity change, positive = activation, actives largely listed as activators. 210,000 tested, 2.8% active. AID 1458; note: % of control where 0% means no effect; nearly all actives have a fitted effect of over 55% in size
#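 HEK293 cells carry an SMN2 minigene-luciferase reporter in which exon 7 inclusion puts luciferase in frame. Cells were seeded at 2000 cells/well, attached for 10-12 hours, then exposed to compounds for 30-36 hours at 37C before ONE-Glo luminescence.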
# Rab9 promoter act: Rab9 promoter activation. Potency, µM (titrated, usually from 9.22 µM), for the others: top-dose activation, negative = inhibition, usual class: activators. 320,000 tested, 2.8% active. Huh7 Rab9 promoter-luciferase reporter, luminescence, 24 h; note: % of control where 0% means no effect; nearly all actives have a fitted effect of over 60% in size
#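 Huh7 reporter line, Rab9 promoter upstream of luciferase. Compound exposure 24 h at 37 °C in reduced-serum medium with 10% FBS. Read-out: luminescence.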
# Active calls of the source: *; ? = inconclusive; . = not tested or not shown; [ ] = dose if it differs, or a comment. Calls come from the whole dose curve; as a rule, active = well fitted curve in the direction sought with a large enough effect; inconclusive = small, poorly fitted or top-dose-only effect, or another doubt; inactive = no such curve, though single readings can be large; an effect the other way counts as inactive or inconclusive. Potency is the fitted concentration of half-maximal effect.
SMILES,ELG1 repair inh,NPC1 promoter act,FLuc counter,ELG1 genotox,SMN2 splice enh,Rab9 promoter act
CN(C)CCNC(=S)Nc1ccc(-c2nc3ccccc3[nH]2)cc1,?,2.24µM*,9.53µM*,18.4%,11.2µM*,1.58µM*
CC(C)(OC(=O)c1ccc(F)cc1)c1cc2ccccc2c(=O)o1,19.8%,1.0%,-1.1%,-0.1%,.,-0.5%
O=C(Nc1ccc2nc(SCC(=O)N3CCCc4ccccc43)sc2c1)c1cccc(Cl)c1,.,.,-10.8%,.,.,.
COc1ccccc1NC(=O)CSc1nnc(NC(=O)c2ccco2)s1,27.9%,-1.3%,15.1µM*,13.9%,.,7.7%
CCCCCCCC/C=C\C/C=C\C=C\C(O)CCCC(=O)O (configuration not stated),.,.,.,.,-4.2%,.
CCOc1cc(CNC(=O)c2ccc3nc(CCc4ccccc4)oc3c2)ccc1OC,.,.,-11.2%,.,.,.
CCCCc1nc(NCC2CCCO2)c(C#N)c2c1COC(C)(C)C2 (configuration not stated),7.31µM*,0.3%,-0.1%,-4.9%,-21.6%,-1.5%
Cc1cccc2nc(-c3ccco3)c(Nc3ccccc3)n12,?,-0.6%,?,-8.4%,-52.0%,-1.0%
COc1ccccc1N(CC(=O)N/N=C/c1ccccc1C(=O)O)S(C)(=O)=O,1.2%,-2.5%,5.2%,1.9%,.,1.4%
NS(=O)(=O)c1ccc(NC(=O)CSc2nc(Nc3ccccc3)nc(N3CCOCC3)n2)cc1,?,-0.6%,-3.2%,-0.7%,.,-2.0%
CC(Sc1nccn1C)C(=O)c1ccc(Br)cc1 (configuration not stated),-2.6%,-3.3%,3.5%,6.8%,.,-0.1%
COc1ccccc1Nc1nn2c(=O)c3ccc(C(=O)N4CCC(C)CC4)cc3nc2s1,14.6µM*,-8.5%,-19.3%,-8.3%,.,-4.6%
Cc1c(CCC(=O)O)c(=O)oc2cc3occ(-c4ccc(Br)cc4)c3cc12,-16.8%,-6.5%,16.9µM*,0.1%,.,-5.5%
Cc1ccc(-n2[nH]c(C)c(/C=C3/C=Nc4ccccc43)c2=O)cc1C,?,15.7%,-2.0%,12.0%,17.8µM*,-1.4%
Clc1cccc(/C=N/Nc2nnc(Cl)c3ccccc23)c1,?,?,?,8.7%,12.2%,20.9%
O=C(CNc1cc(S(=O)(=O)N2CCOCC2)ccc1NCC1CCCO1)Nc1ccc(F)c(F)c1 (configuration not stated),?,4.8%,-2.5%,12.7%,.,-2.1%[1.84 µM]
Cc1ccc(C(c2c(C)nn(-c3ccccc3)c2N)c2c(C)nn(-c3ccccc3)c2N)cc1,?,-0.6%,-3.2%,-4.4%,17.1%,-8.7%
COCCn1c(C)cc(C(=O)CSc2nncn2-c2ccccc2)c1C,?,-0.5%,19µM*,6.6%,3.6%,-1.2%
CCOC(=O)C1CCCN(C(=O)c2ccc(Cl)c(S(=O)(=O)N3CCCCC3)c2)C1 (configuration not stated),?,-3.3%,2.3%,-9.0%,-28.7%,-3.6%
Cc1cccc(C(=O)Nc2ccc(N3CCN(S(C)(=O)=O)CC3)cc2)c1,?,4.47µM*,?,13.8%,?,3.98µM*
O=C(Nc1ccc(S(=O)(=O)NC2CCCCC2)cc1)c1ccco1,?,-5.5%,0.9%,0.1%,-24.3%,1.6%
CCOc1ccc(OCCSc2nc3ccccc3o2)cc1,?,6.9%,-18.0%,9.6%,4.4%,-1.6%
CCOc1ccc2nc(N3CCC(C(=O)N4CCN(c5ccccn5)CC4)CC3)sc2c1,11.6µM*,-0.8%,10.7µM*,7.31µM*,-86.4%,-14.8%
CCOc1ccc(Nc2nc(Cc3nnc(SCC(=O)c4ccc(C)c(C)c4)o3)cs2)cc1,23.1µM*,8.4%,-16.5%,-17.1%,-53.3%,-2.4%
Cc1ccc(NC(=O)COc2ccc(CCO)cc2-n2nc3ccccc3n2)cc1C,18.4µM*,-1.4%,1.9%,-4.9%,-21.3%,-6.6%
SMILES,ELG1 repair inh,NPC1 promoter act,FLuc counter,ELG1 genotox,SMN2 splice enh,Rab9 promoter act
COc1cccc(-c2nn(-c3ccc(F)cc3)cc2C(=O)NCC2CCCO2)c1 (configuration not stated),?,-0.4%,16.9µM*,-6.2%,.,-1.6%
O=C(Nc1ccc(N2CCOCC2)c(Cl)c1)c1ccc2c(c1)OCCO2,?,-0.2%,?,-1.4%,.,6.2%
Cc1cccc(-n2ncc3c(N4CCCC(C)C4)ncnc32)c1 (configuration not stated),.,.,0.426µM*,.,.,.
CCC(=O)c1cn([C@H](CCC(OC)OC)CC(=O)OC(C)(C)C)cc1CC,0.0%,0.9%,5.8%,0.5%,.,-2.4%
COc1cccc(C(=O)NC(=S)Nc2cccnc2)c1,?,22.8%,?,11.3%,?,?
O=[N+]([O-])c1cc(-c2nc(-c3ccncc3)no2)cc([N+](=O)[O-])c1,-3.0%,17.2%,2.6%,-3.5%,.,25.6%
COC(=O)c1c(C)[nH]c(C(=O)/C=C/c2ccccc2F)c1C,?,1.26µM*,0.301µM*,4.61µM*,.,1µM*
COc1cc(NC(=O)Cn2nnnc2-c2ccccc2F)cc(OC)c1OC,.,.,-1.1%,.,5.7%,.
CCOC(=O)c1c(C)[nH]c(CCC(=O)NCc2cccc(OC)c2)c1C,.,.,-6.3%,.,.,.
c1ccc2c(N3CCNCC3)nc(-c3ccoc3)nc2c1,.,.,.,.,0.8%,.
CCOC(=O)C1CCN(Cc2cccc(OCc3ccccc3)c2)CC1,1.4%,-0.4%,-0.5%,-2.2%,.,2.0%
CCN(CC)c1ccc(C(=O)OCC(=O)Nc2sccc2C#N)cc1,?,3.16µM*,12µM*,?,10µM*,2.82µM*
CC(=O)Nc1ccc(-c2cc3ccccc3o2)cc1,?,2.24µM*,3.01µM*,?,11.2µM*,3.16µM*
COc1ccc2c(c1)OCc1c-2oc2cc(OC)ccc12,.,.,.,.,12.6µM*,.
O=C(COc1ccc2c(c1)oc(=O)c1ccccc12)NC(Cc1ccc(Cl)cc1)C(=O)O (configuration not stated),-15.0%,-2.9%,-10.6%,-1.0%,.,-4.9%
Cc1ccc(C(=O)NC2CCS(=O)(=O)C2)cc1S(=O)(=O)N1CCCC1 (configuration not stated),-1.8%,-1.3%,1.9%,7.1%,.,2.8%[1.84 µM]
Nc1ccc2nc(SCC(=O)Nc3ccc(N4CCOCC4)c(Cl)c3)sc2c1,11.3%,12.3%,?,?,28.7%,7.4%
S=c1nccc(-c2ccc3c(c2)CCO3)[nH]1,?,23.3%,-17.2%,-3.2%,.,0.2%
Cc1onc(-c2ccccc2)c1C(=O)Nc1ccc2c(c1)OCCO2,-3.2%,-0.2%,-3.2%,1.6%,-12.8%,4.1%
O=C(Nc1ccn(Cc2ccccc2)n1)c1cccc(Cn2cc([N+](=O)[O-])cn2)c1,?,4.3%,15.1µM*,-6.7%,-12.7%,3.9%
